Over roughly 110,000 compounds, “z-score” has its median near -0.1; the highest 2% begin near 2. The sample holds the highest values, similar compounds and a random draw of the others, so the mix is not that of the screen. The source made the active and inactive calls.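 Rule for the calls: active = z-score in the third read window above 3 or below -3; inactive = the rest.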
Molecular target: Metabotropic glutamate receptor 8 (Rattus norvegicus) (UniProt P70579)
Assay: rat mGluR8 modulators via GIRK flux, primary screen, cell-based, thallium flux, HTS (AID 488969)
Details: HEK293 rat mGluR8, GIRK (G protein-gated inwardly rectifying potassium channel) thallium flux, FluoZin2; at 10 µM; stronger effect = higher value; submaximal glutamate (EC20) added with thallium

Chain of Metabotropic glutamate receptor 8 (Rattus norvegicus) (P70579 whole entry, looked up): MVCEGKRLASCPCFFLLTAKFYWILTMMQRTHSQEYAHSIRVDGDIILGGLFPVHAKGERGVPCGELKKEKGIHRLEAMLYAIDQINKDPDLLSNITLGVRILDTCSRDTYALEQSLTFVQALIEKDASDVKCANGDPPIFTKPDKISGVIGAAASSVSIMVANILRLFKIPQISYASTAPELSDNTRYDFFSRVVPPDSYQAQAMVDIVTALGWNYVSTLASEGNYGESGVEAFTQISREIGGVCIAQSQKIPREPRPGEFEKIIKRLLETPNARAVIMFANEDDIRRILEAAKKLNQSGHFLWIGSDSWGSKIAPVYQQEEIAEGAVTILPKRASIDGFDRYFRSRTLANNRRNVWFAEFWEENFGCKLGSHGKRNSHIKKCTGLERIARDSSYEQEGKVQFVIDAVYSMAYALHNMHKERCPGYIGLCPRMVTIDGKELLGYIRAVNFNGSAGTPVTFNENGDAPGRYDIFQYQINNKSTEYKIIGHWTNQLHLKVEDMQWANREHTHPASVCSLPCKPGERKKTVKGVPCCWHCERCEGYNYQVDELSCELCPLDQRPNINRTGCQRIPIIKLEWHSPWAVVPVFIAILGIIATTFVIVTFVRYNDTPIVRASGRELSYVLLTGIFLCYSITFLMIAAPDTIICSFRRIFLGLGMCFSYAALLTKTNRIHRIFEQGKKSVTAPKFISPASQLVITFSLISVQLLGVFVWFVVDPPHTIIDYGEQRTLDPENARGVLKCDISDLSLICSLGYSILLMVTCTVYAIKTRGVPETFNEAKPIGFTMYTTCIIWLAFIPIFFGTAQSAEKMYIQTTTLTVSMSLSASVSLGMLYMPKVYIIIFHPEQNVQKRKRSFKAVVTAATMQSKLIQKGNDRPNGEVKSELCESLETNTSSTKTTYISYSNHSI

Going from `CCCCNS(=O)(=O)c1ccc(S(=O)(=O)NCc2ccncc2)cc1` to `CCCCc1ccc(S(=O)(=O)NCCc2ccncc2)cc1`, the z-score falls from 2.5 to 0.298.

Going from `CCCCCc1ccc(S(=O)(=O)NCCc2ccncc2)cc1` to `Cc1ccccc1NS(=O)(=O)c1ccc(OCCNS(C)(=O)=O)cc1`, the z-score falls from 0.483 to -0.0428.

Compared with `CCOC(=O)C1=C(C)Nc2sc(C(=O)c3ccc(C)cc3)c(N)c2C1c1ccc(C(=O)OC)cc1` (configuration not stated), `Cc1ccc(OCC(=O)Nc2ccc(S(=O)(=O)Nc3onc(C)c3C)cc2)cc1` is higher in z-score: -0.284 for the first, 0.0571 for the second.

Going from `O=C(NNC(=S)Nc1ccc(F)cc1)c1ccccc1OC(F)F` to `Cc1ccc(NC(=S)NNC(=O)c2ccccc2OC(F)F)cc1`, the z-score rises from -0.00644 to 0.966.

Going from `CC1Cc2ccccc2N1C(=O)CSc1ccccc1` (configuration not stated) to `O=C(CCN1C(=O)c2ccccc2S1(=O)=O)N1CCN(c2ccccc2)CC1`, the z-score rises from -0.501 to -0.363.

Going from `CCOc1ccc(N2C(=O)CC(N3CCc4ccccc43)C2=O)cc1` (configuration not stated) to `Cc1ccc(-n2c(SCC(N)=O)nc3c(c2=O)C2(CCCC2)Cc2ccccc2-3)cc1`, the z-score falls from 1.67 to -0.348.

Compared with `Cc1sc2ncn(CC(=O)NCCc3ccccc3)c(=O)c2c1C`, `CC(=O)c1cn(CC(=O)NCc2cccnc2)c2ccccc12` is higher in z-score: 0.251 for the first, 0.276 for the second.

Going from `N#CCCN(Cc1ccccc1)C(=S)Nc1ccccc1` to `N#CCCN(Cc1ccccc1)C(=S)NC(=O)c1ccccc1`, the z-score rises from -0.262 to 2.39.

First: COc1ccccc1CC(=O)N(CCC#N)CCC#N
Second: N#CCCN(Cc1cccnc1)C(=O)Nc1ccccc1
The z-score of the first is lower: -0.512 for the first, -0.271 for the second.

First: COc1ccc(CNC(=O)c2ccc(-c3ccccc3)cc2)cc1
Second: COc1ccc(C(=O)NCc2nnc(SCC(=O)NCc3ccc(F)cc3)o2)cc1
The z-score of the first is higher: -0.113 for the first, -0.134 for the second.

First: c1ccc2c(c1)CC1(CCCC1)n1nnnc1-2
Second: CCCn1c(SCC(N)=O)nc2c(c1=O)C1(CCCC1)Cc1ccccc1-2
The z-score of the first is lower: -0.648 for the first, -0.333 for the second.

Going from `C/C(=N\NC(=O)c1c(Cl)c(C)nn1C)c1ccc(NC(=O)COc2ccc(Cl)cc2C)cc1` to `CCN(CC(=O)Nc1ccc(OC)c(OC)c1)S(=O)(=O)c1ccc(C)cc1`, the z-score rises from 0.132 to 0.404.

First: O=C(CSc1ccc(-c2ccco2)nn1)c1ccc(F)cc1
Second: COc1ccc(C(=O)CSc2ccc(-c3ccco3)nn2)cc1
The z-score of the first is lower: -0.0218 for the first, 0.654 for the second.

First: N/C(Cc1cccs1)=N\OC(=O)COc1ccccc1Cl
Second: N/C(Cc1cccs1)=N\OC(=O)COc1ccccc1
The z-score of the first is lower: -2.93 for the first, -1.06 for the second.

Compared with `C=CCC1(O)CC(c2ccco2)NC(c2ccco2)C1CCC` (configuration not stated), `O=C(NCCSCc1ccco1)Nc1ccc(Cl)cc1` is lower in z-score: 1.08 for the first, 0.159 for the second.

First: Cc1c(NC(=O)C(C)c2ccc(CC(C)C)cc2)c(=O)n(-c2ccccc2)n1C (configuration not stated)
Second: Cc1nn(C)c(C)c1S(=O)(=O)N(CC(=O)N1CCc2ccccc2C1)c1ccc(C(C)C)cc1
The z-score of the first is lower: -0.175 for the first, -0.0258 for the second.

First: CCc1nc2c(sc3nc4c(cc32)COC(C)(C)C4)c(=O)n1Cc1ccccc1
Second: CC1(C)CC(=O)c2c(nc3ccccc3c2N)C1
The z-score of the first is higher: -0.115 for the first, -1.01 for the second.

First: CC1(C)CC(=O)c2c(nn(-c3ccccc3)c2N)C1
Second: CCC/C(O)=C1\C(=O)CC(c2ccccc2)CC1=NC (configuration not stated)
The z-score of the first is lower: -0.372 for the first, -0.23 for the second.

First: O=[N+]([O-])c1cccc(-c2nnc(-c3ccc4c(c3)OCO4)o2)c1
Second: Cc1cc(Nc2ccc3c(c2)OCCO3)c2ccccc2n1
The z-score of the first is lower: -0.286 for the first, 0.143 for the second.

Compared with `CC(C)N1C(=S)SC(C)(C)C1NO` (configuration not stated), `CCN(CCO)c1ncnc2c1sc1nc(CC(C)C)c3c(c12)CC(C)(C)OC3` is lower in z-score: -0.154 for the first, -0.758 for the second.

Compared with `CCCS(=O)(=O)N1CCCC(c2nc(-c3ccc(OC)cc3)no2)C1` (configuration not stated), `COc1cccc(-c2noc(C3CCCN(S(=O)(=O)c4cccc(Cl)c4C)C3)n2)c1` (configuration not stated) is higher in z-score: 0.0798 for the first, 0.354 for the second.

Going from `O=S(=O)(c1ccc2ccccc2c1)N1CCC(c2nc(-c3ccncc3)no2)CC1` to `O=[N+]([O-])c1cccc(S(=O)(=O)N2CCC(c3nc(-c4ccncc4)no3)CC2)c1`, the z-score falls from 0.107 to -0.207.

First: O=S(=O)(c1ccccc1Cl)N1CCCC1c1nc(-c2ccc(Cl)cc2)no1 (configuration not stated)
Second: O=S(=O)(c1ccccc1Cl)N1CCCC(c2nc(-c3cccnc3)no2)C1 (configuration not stated)
The z-score of the first is lower: 0.14 for the first, 2.62 for the second.

Compared with `CC(C)c1ccc(-c2noc(C3CCCN(C(=O)c4ccc(F)cc4F)C3)n2)cc1` (configuration not stated), `CCC(c1nnc(SCC(=O)Nc2ccc(Cl)cc2C(F)(F)F)n1C1CCCCC1)N(C)C` (configuration not stated) is higher in z-score: -0.983 for the first, -0.456 for the second.

Going from `COc1ccccc1N1CCN(C(=O)CCCN2C(=O)c3cccc4cccc(c34)C2=O)CC1` to `COc1ccc(S(=O)(=O)N2CCOCC2)cc1NC(=O)c1ccccc1-c1ccc(C(F)(F)F)cc1`, the z-score rises from -0.334 to -0.207.

Going from `Cn1c(=O)c2c(O)cc(=O)[nH]c2n(-c2ccccc2)c1=O` to `Cc1nc2nc(-c3ccco3)[nH]n2c(=O)c1Cc1ccccc1`, the z-score falls from -0.00781 to -1.16.

Compared with `Cc1noc(C)c1C(c1ccccc1)S(=O)(=O)c1ccccc1` (configuration not stated), `Cc1noc(NS(=O)(=O)c2ccc(NC(=O)CS(=O)(=O)c3ccccc3)cc2)c1C` is lower in z-score: 0.53 for the first, 0.155 for the second.

Compared with `O=C(CSc1ncccn1)N/N=C/c1cccc([N+](=O)[O-])c1`, `O=C(CSc1nc(-c2ccco2)cc(C(F)(F)F)n1)NCCc1ccccc1` is lower in z-score: 1.35 for the first, 0.104 for the second.

First: O=C(COC(=O)c1ccc(Br)o1)Nc1cccc(S(=O)(=O)N2CCCCCC2)c1
Second: O=C(NC(=S)Nc1ccc(S(=O)(=O)N2CCCCCC2)cc1)c1cccs1
The z-score of the first is higher: 0.698 for the first, -0.208 for the second.

First: COC(=O)c1ccccc1NC(=O)CSc1nnc(Cc2ccc(Cl)cc2)o1
Second: O=C(Nc1ccc(Cl)cc1)Nc1ccccc1C(=O)NCc1ccco1
The z-score of the first is higher: -0.323 for the first, -0.534 for the second.

Compared with `COc1cccc(Nc2nc(NCCO)c3ccccc3n2)c1`, `COc1cccc(Nc2ncnc3ccccc23)c1` is higher in z-score: -0.496 for the first, -0.25 for the second.

Compared with `COc1ccc(Nc2cc(C)nc3ccccc23)cc1`, `COc1cccc(Nc2cc(C)nc3ccccc23)c1` is higher in z-score: 2.44 for the first, 2.53 for the second.

First: COC(=O)Nc1cc(C)nc2ccccc12
Second: COc1cc(NC(=O)CS(=O)(=O)c2ccccc2)cc(OC)c1OC
The z-score of the first is lower: 0.301 for the first, 1.2 for the second.

Compared with `CCOc1cccc(OCCCCN2CCOCC2)c1`, `O=C(Nc1cccc(C(=O)N2CCOCC2)c1)c1ncn[nH]1` is higher in z-score: -0.982 for the first, -0.145 for the second.

First: COc1cc2nc(-c3ccc(Br)o3)oc(=O)c2cc1OC
Second: Cc1cc(=O)oc2cc(OCC(=O)OCc3nnc(-c4ccccc4)o3)ccc12
The z-score of the first is lower: -1.58 for the first, -0.34 for the second.

First: CCn1cc(C(=O)O)c(=O)c2cc(F)c(N/N=C/c3ccccc3)cc21
Second: O=C(Nn1c(SCc2ccccc2F)nc2ccsc2c1=O)c1ccccc1
The z-score of the first is lower: -0.559 for the first, -0.0125 for the second.

First: O=C(O)CCc1ccc(S(=O)(=O)N2CCOCC2)cc1
Second: O=C(CCc1ccc(S(=O)(=O)N2CCOCC2)cc1)N1CCCC1
The z-score of the first is lower: 0.0366 for the first, 2.62 for the second.

First: O=C(CCc1ccc(S(=O)(=O)N2CCOCC2)cc1)NN=C1CCCCCCC1
Second: O=C(NC(=S)Nc1ccc(S(=O)(=O)N2CCCC2)cc1)c1cccs1
The z-score of the first is lower: -0.592 for the first, 1.1 for the second.

First: COC(=O)CNC(=O)CN1C(=O)N(c2ccc(Cl)cc2)C(N(O)C(=O)Nc2ccc(Cl)cc2)C1(C)C (configuration not stated)
Second: Cc1ccc(S(=O)(=O)CC(=O)Nc2ccc(S(=O)(=O)Nc3onc(C)c3C)cc2)cc1
The z-score of the first is lower: 0.0314 for the first, 2.41 for the second.

First: CCOc1ncccc1C(=O)OCc1nnc(-c2ccccc2)o1
Second: CCOc1cc(CNCCSc2nnnn2C)cc(Br)c1OCc1ccccc1
The z-score of the first is lower: -0.473 for the first, 2.3 for the second.

Compared with `Cn1c(-c2sc3cc(C(F)(F)F)cnc3c2-c2ccccc2)n[nH]c1=S`, `Cc1nc(-c2ccccc2)sc1-c1n[nH]c(=S)n1C` is lower in z-score: 1.26 for the first, 0.154 for the second.

Compared with `CCCc1cc(-c2n[nH]c(C(=O)OCC)c2-c2cscn2)c(O)cc1O`, `CCOc1cc(CNCCSc2nnnn2C)cc(Br)c1OCc1ccc(F)cc1` is higher in z-score: -0.373 for the first, 0.297 for the second.

Compared with `O=C(c1ccc(Br)o1)N1CCCc2ccccc21`, `O=C(Nc1ccccc1N1CCCCC1)c1cccs1` is higher in z-score: -0.269 for the first, 0.223 for the second.

Compared with `COc1ccc(CNC(=O)CSCc2cccc(Cl)c2)cc1`, `COc1ccc(CNC(=O)CCSCc2ccccc2Cl)c(OC)c1` is lower in z-score: -0.235 for the first, -0.407 for the second.

Compared with `CCOc1ccccc1C(=O)NC(CO)C(=O)O` (configuration not stated), `CCNCCOC(c1ccccc1)c1ccccc1` is higher in z-score: -0.109 for the first, 0.455 for the second.

Going from `Clc1ccccc1-c1ccc(/C=N/n2cnnc2)o1` to `Cc1c(Cl)cccc1-c1ccc(/C=N/n2cnnc2)o1`, the z-score falls from 0.334 to -0.29.

First: O=C(Cn1nc(Cl)nc1Cl)c1cc2ccccc2oc1=O
Second: CC(=O)Cc1nsc(NC(=O)c2cc(-c3ccc(Cl)c(Cl)c3)oc2C)n1
The z-score of the first is lower: -0.931 for the first, -0.22 for the second.

First: CCOc1cc(CNCCSc2nnnn2C)cc(Br)c1OCc1ccccc1F
Second: NNC(=O)c1nnn(-c2nonc2N)c1-c1cccs1
The z-score of the first is higher: 0.196 for the first, -0.0988 for the second.

For `CCCCCC(=O)NC(=S)Nc1ccc(N2CCCCC2)c(Cl)c1`, the z-score was -0.183.

With `CCc1ccc(NC(=S)NNC(=O)c2ccccc2OC(F)F)cc1` the z-score was 3.63 (active).
With `COc1ccc(CN(CCC#N)C(=S)NC(=O)c2ccccc2)cc1` the z-score was 4.49 (active).
`O=C(CSc1ccc(-c2ccco2)nn1)c1ccccc1` was tested, and the z-score was 7.29 (active).
For `Cc1ccccc1OCC(=O)O/N=C(\N)Cc1cccs1`, the z-score was 3.93 (active).
For `CC1(C)CC(=O)c2c(noc2-c2ccccc2)C1`, the z-score was 3.63 (active).
`CC(C)c1ccc(-c2noc(C3CCCN(S(C)(=O)=O)C3)n2)cc1` (configuration not stated) was tested, and the z-score was 5.82 (active).
In the case of `O=S(=O)(c1ccc(Cl)c(F)c1)N1CCC(c2nc(-c3ccncc3)no2)CC1`, the z-score was 8.06 (active).
`CCn1c(SCC(N)=O)nc2c(c1=O)C1(CCCC1)Cc1ccccc1-2` was tested, and the z-score was 5.27 (active).
`O=C(Nc1ccc(Cl)cc1)NC1CCCCC1Cc1ccco1` (configuration not stated) was tested, and the z-score was 7.39 (active).
`Cn1c(-c2sc3ccccc3c2Cl)n[nH]c1=S` was tested, and the z-score was 13.3 (active).
In the case of `COc1cc(NC(=O)CS(=O)(=O)c2ccc(C)cc2)cc(OC)c1OC`, the z-score was 3.72 (active).
For `COc1ccc(CNC(=O)CSCc2ccccc2Cl)cc1`, the z-score was 4.96 (active).
With `Clc1cccc(-c2ccc(/C=N/n3cnnc3)o2)c1Cl` the z-score was 8.91 (active).
For `O=C(NC(=S)Nc1ccc(N2CCCCC2)c(Cl)c1)c1cccs1`, the z-score was 8.72 (active).
`O=C(NC(=S)Nc1ccc(N2CCCCC2)cc1)c1cccs1` was tested, and the z-score was 11 (active).
